# Data from PubChem BioAssay (Tox21).
# Values joined by “and” are separate entries in the source; they are usually repeats but may differ in a detail not shown here. Identical values can stand only once. Inconclusive results are not listed. Entries that show only a call come without a potency. Some structures have more than one record in an assay (separate samples or runs), and their calls can disagree. Active and inactive are the calls of the source. Calls come from the whole dose curve; as a rule, active = well fitted cell-killing curve with a large enough effect in the repeat runs; inconclusive = weak or mixed curves, or effect the other way; inactive = no such curve, though single readings can be large or run the other way.
# Experiment: qHTS assay for identifying genotoxic compounds that show differential cytotoxicity against isogenic chicken DT40 cell lines with known DNA damage response pathways - wild type cell line (AID 743012); note: nearly all actives have a fitted effect of over 60% in size
# Settings: DT40 wild type chicken cells viability, CellTiter-Glo, 40 h; series mostly up to 68.4 µM
# Source text: U.S. Tox21 Program National Center for Advancing Translational Sciences [NCATS] NIH Chemical Genomics Center [NCGC] U.S. Environmental Protection Agency [EPA] National Institutes of Environmental Health Sciences [NIEHS] National Toxicology Program [NTP] U.S. Food and Drug Administration [FDA] Tox21 Assay Overview: DNA repair pathways play a critical role in cellular homeostasis by repairing DNA damage induced by endogenous processes and xenobiotics. Isogenic chicken DT40 cell lines deficient in different DNA repair pathways can be used to identify genotoxic compounds and aid in characterizing the nature of the DNA damage induced. Two DNA repair-deficient cell lines with disrupted genes, Rad54/Ku70 or Rev3, were used to screen the Tox21 10K compound library. Possible genotoxicity was based on the presence of a significant increase in cytotoxicity in one or more of the DNA repair-deficient cell lines compared to that observed in the parental DNA repair-proficient cell line. CellTiter Glo viability assay (Promega, Madison, WI) was used to measure cell viability in these cells after compound treatment. This assay includes the data from the wild type cell line.
# Tox21 Assay Protocol Summary: 300 DT40 wild type cells in 5 uL/well were dispensed into white, solid-bottom 1536-well plates using a Multidrop Combi (ThermoFisher Scientific, Waltham, MA) dispenser. After the assay plates were incubated at 37 C/5% CO2 for approximately 0.5 hour, 23 nL of compounds dissolved in DMSO, positive controls or DMSO only was transferred into the assay plate by a pintool work station (Kalypsys, San Diego, CA). The assay plates were incubated at 37 C/5% CO2 for 40 hours. After 5 uL per well of CellTiter-Glo reagent was added into each well of the assay plates, the plates were incubated for 30 min at room temperature and the luminescence intensity of the plates was measured using a ViewLux (PerkinElmer, Shelton, CT) plate reader.
# Potency is the fitted concentration of half-maximal effect.
row,SMILES,Potency
1,Cc1cc2nc3c(=O)[nH]c(=O)nc-3n(C[C@H](O)[C@H](O)[C@H](O)CO)c2cc1C,inactive
2,O=CCCCC=O,6.11 µM (active)
3,CC(=O)Oc1ccccc1C(=O)Nc1ncc([N+](=O)[O-])s1,13.3 µM (active)
4,Cc1[nH]c(=O)c(C#N)cc1-c1ccncc1,inactive
5,Oc1ccc(O)cc1,23.7 µM (active) and 9.63 µM (active) and 61.1 µM (active)
6,CN1C(C(=O)Nc2ccccn2)=C(O)c2ccccc2S1(=O)=O,inactive
7,Nc1ccc(S(=O)(=O)Nc2cnc3ccccc3n2)cc1,inactive
8,C#C[C@]1(O)CC[C@H]2[C@@H]3CCC4=Cc5oncc5C[C@]4(C)[C@H]3CC[C@@]21C,9.69 µM (active)
9,c1ccc2c(c1)Oc1ccccc1S2,inactive
10,CC(C)OC(=O)C(C)(C)Oc1ccc(C(=O)c2ccc(Cl)cc2)cc1,29.8 µM (active) and 12.2 µM (active)
11,Nc1ncnc2nc[nH]c12,inactive
12,Cc1cccc([N+](=O)[O-])c1C,inactive
13,CC(C)Oc1ccc2c(=O)c(-c3ccccc3)coc2c1,6.68 µM (active)
14,OCCO,inactive
15,Nc1ccccc1N,3.86 µM (active)
16,CC(C)OB(OC(C)C)OC(C)C,inactive
17,CCCCC(CC)COCC1CO1 (stereo not given),inactive
18,O=C(c1ccc(OCCN2CCCCC2)cc1)c1c(-c2ccc(O)cc2)sc2cc(O)ccc12,3.35 µM (active) and 27.3 µM (active) and 5.45 µM (active)
19,CCCCC(CC)COP(=O)(OCC(CC)CCCC)OCC(CC)CCCC (stereo not given),inactive
20,C[C@]12CC[C@H]3[C@@H](CCC4=CC(=O)CC[C@@]43C)[C@@H]1CC[C@@H]2C(=O)CO,6.86 µM (active)

row,SMILES,Potency
1,CCCCNS(=O)(=O)c1ccccc1,inactive
2,CCOC(=O)C(C#N)=C(c1ccccc1)c1ccccc1,23.7 µM (active) and 17.2 µM (active)
3,O=P(O)(O)O,inactive
4,OC(CCl)CCl,inactive
5,CN(C)CCC=C1c2ccccc2CCc2ccccc21,9.44 µM (active) and 54.5 µM (active)
6,O=[N+]([O-])c1ccc2c(c1)Cc1ccccc1-2,inactive
7,c1ccc2cc(Nc3ccc(Nc4ccc5ccccc5c4)cc3)ccc2c1,inactive
8,O=C(/C=C/c1ccccc1)OCc1ccccc1,inactive and 54.5 µM (active)
9,O=C(Nc1ccc([N+](=O)[O-])cc1Cl)c1cc(Cl)ccc1O,422 nM (active) and 770 nM (active)
10,Brc1cc(Oc2cc(Br)c(Br)c(Br)c2Br)c(Br)c(Br)c1Br,inactive
11,CC(C)OC=O,inactive
12,CCCCCCCCCC(=O)OC,inactive
13,O=Cc1ccccc1O,inactive
14,c1ccc2c(c1)c1cccc3ccc4cccc2c4c31,inactive
15,CCC(C)c1ccccc1O (stereo not given),inactive
16,CCC(C)CO (stereo not given),inactive
17,C[C@]12CCC(=O)C=C1CC[C@@H]1[C@@H]2C(=O)C[C@@]2(C)[C@H]1CC[C@]2(O)C(=O)CO,inactive and 61.1 µM (active)
18,C=CC(C)(CCC=C(C)C)OC(C)=O (stereo not given),inactive
19,Nc1ccc(Cl)cc1Cl,inactive
20,c1ccc(Nc2ccccc2)cc1,61.1 µM (active)
